Holding throughout (assay): DAPPL (digital affinity profiling via proximity ligation, sequencing); 10 mM Tris-HCl pH 7.5, 50 mM NaCl, 1 mM DTT, 4% glycerol, room temperature, 30 min; GST-TFs on glutathione beads, 16-mer random dsDNA library, 0.1% formaldehyde crosslink after washing; high values mean tight binding
One assay has as its target T1, FLI1 (Homo sapiens, UniProt Q01543 1-452).
T1 sequence: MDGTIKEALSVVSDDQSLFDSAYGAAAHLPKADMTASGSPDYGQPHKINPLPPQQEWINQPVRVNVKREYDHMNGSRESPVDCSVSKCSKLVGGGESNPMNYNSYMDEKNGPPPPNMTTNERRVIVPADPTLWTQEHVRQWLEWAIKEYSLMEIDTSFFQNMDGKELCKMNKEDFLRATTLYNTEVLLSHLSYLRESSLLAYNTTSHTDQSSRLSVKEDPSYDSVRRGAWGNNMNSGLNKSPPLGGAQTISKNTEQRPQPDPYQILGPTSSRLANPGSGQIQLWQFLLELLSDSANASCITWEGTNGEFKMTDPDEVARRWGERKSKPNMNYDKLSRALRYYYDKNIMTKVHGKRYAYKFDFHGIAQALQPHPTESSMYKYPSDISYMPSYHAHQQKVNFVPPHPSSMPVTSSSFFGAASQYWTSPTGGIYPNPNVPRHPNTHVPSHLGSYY
The following applies: protein: recombinant; tags: N-terminal GST; dsDNA, one strand shown. An outline of the steps:
(§1)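 Binding signal is given per hexamer as its read frequency for a factor divided by its frequency in the tag-only sample. GST-fused human transcription factors were expressed in yeast, captured on glutathione beads, barcoded with DNA and pooled with that sample, then incubated with 200 nmole of a 16-mer random double-stranded DNA library in Tris/NaCl/DTT/glycerol buffer for 30 min at room temperature. The pools were then washed, crosslinked, proximity-ligated, amplified by PCR and sequenced on an Illumina NextSeq500.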

The target of a further assay is T2, ELK1 (Homo sapiens, UniProt P19419 1-428).
T2 sequence: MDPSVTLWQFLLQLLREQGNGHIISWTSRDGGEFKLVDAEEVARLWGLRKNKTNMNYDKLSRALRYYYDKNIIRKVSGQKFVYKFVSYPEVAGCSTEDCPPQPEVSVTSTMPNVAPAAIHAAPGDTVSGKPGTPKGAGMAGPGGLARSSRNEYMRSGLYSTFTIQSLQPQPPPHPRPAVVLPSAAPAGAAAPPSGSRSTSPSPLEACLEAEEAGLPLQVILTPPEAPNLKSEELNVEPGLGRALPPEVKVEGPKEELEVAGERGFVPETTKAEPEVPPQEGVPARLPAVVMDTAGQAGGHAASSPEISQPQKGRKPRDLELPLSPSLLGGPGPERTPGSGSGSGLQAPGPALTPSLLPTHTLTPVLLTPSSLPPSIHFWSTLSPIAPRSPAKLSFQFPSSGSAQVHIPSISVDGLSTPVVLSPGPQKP
The following applies: protein: recombinant; tags: N-terminal GST; dsDNA, one strand shown. A digest of the protocol: as §1

A further assay deals with T3, GABPA (Homo sapiens, UniProt Q06546 1-454).
T3 sequence: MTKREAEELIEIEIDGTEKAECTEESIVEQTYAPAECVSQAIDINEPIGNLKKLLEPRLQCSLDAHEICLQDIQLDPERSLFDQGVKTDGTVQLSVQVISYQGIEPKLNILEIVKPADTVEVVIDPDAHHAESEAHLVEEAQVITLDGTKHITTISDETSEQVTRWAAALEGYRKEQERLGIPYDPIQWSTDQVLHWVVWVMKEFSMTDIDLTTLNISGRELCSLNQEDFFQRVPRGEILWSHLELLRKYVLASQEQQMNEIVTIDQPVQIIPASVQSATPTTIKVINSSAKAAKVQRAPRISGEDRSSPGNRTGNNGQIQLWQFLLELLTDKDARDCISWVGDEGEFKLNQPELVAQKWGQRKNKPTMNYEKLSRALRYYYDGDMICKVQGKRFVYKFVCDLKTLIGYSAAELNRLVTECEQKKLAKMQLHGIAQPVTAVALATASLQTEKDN
As to conditions: protein: recombinant; tags: N-terminal GST; dsDNA, one strand shown. An outline of the steps:
as §1

Another assay deals with T4, ERG (Homo sapiens, UniProt P11308 1-479).
T4 sequence: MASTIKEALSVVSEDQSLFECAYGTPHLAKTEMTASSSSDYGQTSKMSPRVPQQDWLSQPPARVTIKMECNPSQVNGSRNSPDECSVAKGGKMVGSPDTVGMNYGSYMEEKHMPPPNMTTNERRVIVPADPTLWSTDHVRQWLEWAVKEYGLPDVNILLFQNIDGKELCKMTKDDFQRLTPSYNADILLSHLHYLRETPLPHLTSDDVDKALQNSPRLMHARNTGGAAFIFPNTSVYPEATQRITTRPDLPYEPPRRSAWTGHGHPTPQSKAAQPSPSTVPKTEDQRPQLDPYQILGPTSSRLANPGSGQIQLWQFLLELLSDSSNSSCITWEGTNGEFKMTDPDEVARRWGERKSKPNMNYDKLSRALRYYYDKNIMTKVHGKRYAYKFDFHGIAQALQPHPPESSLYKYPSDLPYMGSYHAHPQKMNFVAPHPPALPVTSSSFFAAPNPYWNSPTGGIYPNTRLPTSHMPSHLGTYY
As to conditions: protein: recombinant; tags: N-terminal GST; dsDNA, one strand shown. A digest of the protocol: as §1

The target of the next assay is ELF1 (Homo sapiens, UniProt P32519 1-619). As to conditions: protein: recombinant; tags: N-terminal GST; dsDNA, one strand shown. A digest of the protocol:
as §1

The target of a further assay is T5, EHF (Homo sapiens, UniProt Q9NZC4 1-300).
T5 sequence: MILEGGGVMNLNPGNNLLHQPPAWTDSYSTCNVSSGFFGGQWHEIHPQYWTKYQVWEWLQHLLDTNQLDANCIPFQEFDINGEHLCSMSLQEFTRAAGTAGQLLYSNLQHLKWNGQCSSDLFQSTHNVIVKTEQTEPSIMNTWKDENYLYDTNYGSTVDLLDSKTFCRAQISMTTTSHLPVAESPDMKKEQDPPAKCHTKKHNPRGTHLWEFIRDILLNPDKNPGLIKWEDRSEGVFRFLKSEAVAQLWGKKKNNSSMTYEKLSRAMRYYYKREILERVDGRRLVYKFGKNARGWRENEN
The following applies: protein: recombinant; tags: N-terminal GST; dsDNA, one strand shown. An outline of the steps:
as §1

Another assay deals with SPI1 (Homo sapiens, UniProt P17947 1-270). As to conditions: protein: recombinant; tags: N-terminal GST; dsDNA, one strand shown. An outline of the steps: as §1
For the next assay, the target named is SPIB (Homo sapiens, UniProt Q01892 1-262). The following applies: protein: recombinant; tags: N-terminal GST; dsDNA, one strand shown. A digest of the protocol: as §1
A further assay concerns the target T6, ELK3 (Homo sapiens, UniProt P41970 1-407).
T6 sequence: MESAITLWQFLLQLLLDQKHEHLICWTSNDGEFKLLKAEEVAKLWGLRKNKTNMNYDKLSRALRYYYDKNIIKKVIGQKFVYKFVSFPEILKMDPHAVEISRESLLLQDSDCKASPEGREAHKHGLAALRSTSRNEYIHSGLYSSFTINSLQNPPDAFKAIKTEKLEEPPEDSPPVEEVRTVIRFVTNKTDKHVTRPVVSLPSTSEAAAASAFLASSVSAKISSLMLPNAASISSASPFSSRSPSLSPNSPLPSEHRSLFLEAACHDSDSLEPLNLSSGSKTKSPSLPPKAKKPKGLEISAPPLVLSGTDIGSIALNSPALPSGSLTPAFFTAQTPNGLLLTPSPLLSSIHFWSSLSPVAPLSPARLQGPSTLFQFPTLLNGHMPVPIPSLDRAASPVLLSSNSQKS
The following applies: protein: recombinant; tags: N-terminal GST; dsDNA, one strand shown. An outline of the steps:
as §1

The target in the next assay is T7, FEV (Homo sapiens, UniProt Q99581 1-238).
T7 sequence: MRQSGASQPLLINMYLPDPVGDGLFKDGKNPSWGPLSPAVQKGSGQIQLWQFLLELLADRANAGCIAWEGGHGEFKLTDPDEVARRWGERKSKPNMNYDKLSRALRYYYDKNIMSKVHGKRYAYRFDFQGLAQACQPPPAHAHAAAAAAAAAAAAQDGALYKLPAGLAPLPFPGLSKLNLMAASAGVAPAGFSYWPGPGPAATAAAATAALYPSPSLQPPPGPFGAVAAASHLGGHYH
The following applies: protein: recombinant; tags: N-terminal GST; dsDNA, one strand shown. An outline of the steps:
as §1

A further assay concerns the target ETV5 (Homo sapiens, UniProt P41161 1-510). The following applies: protein: recombinant; tags: N-terminal GST; dsDNA, one strand shown. An outline of the steps:
as §1

The target in another assay is HSF1 (Homo sapiens, UniProt Q00613 1-529). As to conditions: protein: recombinant; tags: N-terminal GST; chain copies: 3; dsDNA, one strand shown. A digest of the protocol: as §1
For another assay, the target named is T8, SPIC (Homo sapiens, UniProt Q8N5J4 1-248).
T8 sequence: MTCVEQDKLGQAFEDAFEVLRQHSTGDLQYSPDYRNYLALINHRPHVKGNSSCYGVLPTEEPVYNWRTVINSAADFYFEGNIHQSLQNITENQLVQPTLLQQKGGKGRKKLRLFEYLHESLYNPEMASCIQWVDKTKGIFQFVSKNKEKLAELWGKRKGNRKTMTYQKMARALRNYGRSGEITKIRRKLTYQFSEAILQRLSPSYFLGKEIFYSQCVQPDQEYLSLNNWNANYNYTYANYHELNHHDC
As to conditions: protein: recombinant; tags: N-terminal GST; dsDNA, one strand shown. An outline of the steps: as §1

In a further assay the target is ELF4 (Homo sapiens, UniProt Q99607 1-663). The following applies: protein: recombinant; tags: N-terminal GST; dsDNA, one strand shown. A digest of the protocol: as §1
The next assay deals with T9, ELK4 (Homo sapiens, UniProt P28324-2 1-405).
T9 sequence: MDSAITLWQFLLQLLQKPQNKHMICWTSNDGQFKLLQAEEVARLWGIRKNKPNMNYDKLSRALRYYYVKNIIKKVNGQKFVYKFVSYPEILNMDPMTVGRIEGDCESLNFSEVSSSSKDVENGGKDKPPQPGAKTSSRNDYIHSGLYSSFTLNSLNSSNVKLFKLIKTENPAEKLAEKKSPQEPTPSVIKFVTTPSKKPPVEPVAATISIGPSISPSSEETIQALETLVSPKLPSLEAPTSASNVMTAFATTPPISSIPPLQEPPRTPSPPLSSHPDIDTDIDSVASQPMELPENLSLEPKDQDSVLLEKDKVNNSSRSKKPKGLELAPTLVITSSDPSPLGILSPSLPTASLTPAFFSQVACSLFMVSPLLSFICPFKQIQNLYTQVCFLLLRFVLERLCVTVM
As to conditions: protein: recombinant; tags: N-terminal GST; dsDNA, one strand shown. An outline of the steps:
as §1

The target in a further assay is T10, ETV2 (Homo sapiens, UniProt O00321 1-342).
T10 sequence: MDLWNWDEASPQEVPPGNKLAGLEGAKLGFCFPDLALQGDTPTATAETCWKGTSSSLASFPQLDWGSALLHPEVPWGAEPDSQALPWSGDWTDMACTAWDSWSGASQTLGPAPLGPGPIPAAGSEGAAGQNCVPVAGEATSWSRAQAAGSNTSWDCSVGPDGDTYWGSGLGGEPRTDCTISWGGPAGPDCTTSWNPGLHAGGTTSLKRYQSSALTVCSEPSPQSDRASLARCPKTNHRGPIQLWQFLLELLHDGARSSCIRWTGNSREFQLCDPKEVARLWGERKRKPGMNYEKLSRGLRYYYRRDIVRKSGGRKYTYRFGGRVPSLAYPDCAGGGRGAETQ
The following applies: protein: recombinant; tags: N-terminal GST; dsDNA, one strand shown. A digest of the protocol:
as §1

The target of another assay is T11, ELF3 (Homo sapiens, UniProt P78545 1-371).
T11 sequence: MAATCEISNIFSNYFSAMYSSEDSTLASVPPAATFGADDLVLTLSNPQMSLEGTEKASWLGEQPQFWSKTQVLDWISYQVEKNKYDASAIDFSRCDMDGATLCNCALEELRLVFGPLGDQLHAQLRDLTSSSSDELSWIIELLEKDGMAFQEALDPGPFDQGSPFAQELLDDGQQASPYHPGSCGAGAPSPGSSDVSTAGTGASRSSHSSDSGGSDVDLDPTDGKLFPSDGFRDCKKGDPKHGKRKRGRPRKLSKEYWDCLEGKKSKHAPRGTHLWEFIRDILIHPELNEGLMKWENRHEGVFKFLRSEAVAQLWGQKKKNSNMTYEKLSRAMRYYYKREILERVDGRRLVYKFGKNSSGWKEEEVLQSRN
The following applies: protein: recombinant; tags: N-terminal GST; dsDNA, one strand shown. An outline of the steps:
as §1

Another assay addresses CRX (Homo sapiens, UniProt O43186 1-299). As to conditions: protein: recombinant; tags: N-terminal GST; dsDNA, one strand shown. An outline of the steps: as §1
Another assay concerns the target ETV1 (Homo sapiens, UniProt P50549 1-477). As to conditions: protein: recombinant; tags: N-terminal GST; dsDNA, one strand shown. An outline of the steps: as §1

Chain of ETV1 (P50549 whole entry): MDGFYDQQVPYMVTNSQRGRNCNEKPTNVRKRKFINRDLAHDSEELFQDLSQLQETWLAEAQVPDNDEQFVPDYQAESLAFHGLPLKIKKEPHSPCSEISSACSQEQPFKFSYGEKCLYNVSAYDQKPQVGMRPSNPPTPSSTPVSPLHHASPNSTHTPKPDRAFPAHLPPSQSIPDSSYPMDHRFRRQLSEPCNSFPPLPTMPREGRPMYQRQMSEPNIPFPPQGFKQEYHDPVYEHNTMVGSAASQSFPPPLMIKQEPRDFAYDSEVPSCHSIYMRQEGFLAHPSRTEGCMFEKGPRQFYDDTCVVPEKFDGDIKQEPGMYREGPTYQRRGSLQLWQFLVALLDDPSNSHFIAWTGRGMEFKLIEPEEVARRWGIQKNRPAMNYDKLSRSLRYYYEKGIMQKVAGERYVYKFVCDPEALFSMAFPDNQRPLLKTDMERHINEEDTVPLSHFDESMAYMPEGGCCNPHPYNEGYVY
Chain of ELF1 (P32519 whole entry): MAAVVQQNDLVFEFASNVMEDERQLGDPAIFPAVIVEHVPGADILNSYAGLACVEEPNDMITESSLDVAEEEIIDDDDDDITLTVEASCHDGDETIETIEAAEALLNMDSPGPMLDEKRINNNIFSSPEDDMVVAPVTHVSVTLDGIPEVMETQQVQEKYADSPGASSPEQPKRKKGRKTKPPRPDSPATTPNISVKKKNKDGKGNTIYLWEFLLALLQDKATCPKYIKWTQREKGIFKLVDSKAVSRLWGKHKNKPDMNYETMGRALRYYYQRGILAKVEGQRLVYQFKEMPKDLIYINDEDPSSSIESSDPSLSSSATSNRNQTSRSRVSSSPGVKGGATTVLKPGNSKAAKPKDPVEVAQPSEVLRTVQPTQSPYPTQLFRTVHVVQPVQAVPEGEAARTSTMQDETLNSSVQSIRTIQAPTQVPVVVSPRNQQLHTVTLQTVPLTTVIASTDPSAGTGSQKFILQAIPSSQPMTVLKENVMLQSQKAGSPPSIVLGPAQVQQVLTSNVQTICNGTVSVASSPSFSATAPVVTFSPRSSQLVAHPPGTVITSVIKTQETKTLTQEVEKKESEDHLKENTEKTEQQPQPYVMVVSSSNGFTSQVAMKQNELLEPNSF
Chain of ETV5 (P41161 whole entry): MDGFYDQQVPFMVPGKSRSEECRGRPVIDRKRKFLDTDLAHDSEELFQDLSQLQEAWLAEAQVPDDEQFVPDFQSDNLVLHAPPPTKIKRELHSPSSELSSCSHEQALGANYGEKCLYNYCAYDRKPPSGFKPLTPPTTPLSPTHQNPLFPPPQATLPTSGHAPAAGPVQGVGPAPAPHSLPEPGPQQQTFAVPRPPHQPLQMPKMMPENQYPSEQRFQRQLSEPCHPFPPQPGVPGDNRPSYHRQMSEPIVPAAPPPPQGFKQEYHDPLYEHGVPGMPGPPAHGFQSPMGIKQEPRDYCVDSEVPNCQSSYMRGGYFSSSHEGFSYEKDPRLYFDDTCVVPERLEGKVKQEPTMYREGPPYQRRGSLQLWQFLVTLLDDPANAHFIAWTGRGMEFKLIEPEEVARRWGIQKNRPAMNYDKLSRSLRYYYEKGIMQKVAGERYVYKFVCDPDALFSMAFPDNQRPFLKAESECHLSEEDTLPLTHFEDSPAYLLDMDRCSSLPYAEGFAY
Chain of SPIB (Q01892 whole entry): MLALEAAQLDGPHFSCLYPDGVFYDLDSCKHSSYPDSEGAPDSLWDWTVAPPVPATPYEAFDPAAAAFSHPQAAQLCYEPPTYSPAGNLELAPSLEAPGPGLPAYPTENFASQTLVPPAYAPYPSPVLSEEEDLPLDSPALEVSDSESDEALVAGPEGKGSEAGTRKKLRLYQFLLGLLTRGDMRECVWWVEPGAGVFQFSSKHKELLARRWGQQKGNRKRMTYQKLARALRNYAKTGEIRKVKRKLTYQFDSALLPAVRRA
Chain of HSF1 (Q00613 whole entry): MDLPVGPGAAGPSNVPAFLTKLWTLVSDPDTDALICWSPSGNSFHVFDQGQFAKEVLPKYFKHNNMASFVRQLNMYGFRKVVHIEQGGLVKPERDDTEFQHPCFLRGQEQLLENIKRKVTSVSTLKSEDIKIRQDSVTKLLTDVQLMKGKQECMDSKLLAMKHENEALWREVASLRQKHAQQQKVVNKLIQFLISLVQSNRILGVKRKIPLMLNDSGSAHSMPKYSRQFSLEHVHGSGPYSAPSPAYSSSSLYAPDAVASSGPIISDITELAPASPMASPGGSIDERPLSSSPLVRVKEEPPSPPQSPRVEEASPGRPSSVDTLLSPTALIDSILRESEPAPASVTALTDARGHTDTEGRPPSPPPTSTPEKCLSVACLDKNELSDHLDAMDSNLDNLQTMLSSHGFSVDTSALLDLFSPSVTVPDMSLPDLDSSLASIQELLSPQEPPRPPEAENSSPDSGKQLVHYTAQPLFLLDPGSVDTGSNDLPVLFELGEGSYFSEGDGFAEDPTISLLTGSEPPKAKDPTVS
Chain of CRX (O43186 whole entry): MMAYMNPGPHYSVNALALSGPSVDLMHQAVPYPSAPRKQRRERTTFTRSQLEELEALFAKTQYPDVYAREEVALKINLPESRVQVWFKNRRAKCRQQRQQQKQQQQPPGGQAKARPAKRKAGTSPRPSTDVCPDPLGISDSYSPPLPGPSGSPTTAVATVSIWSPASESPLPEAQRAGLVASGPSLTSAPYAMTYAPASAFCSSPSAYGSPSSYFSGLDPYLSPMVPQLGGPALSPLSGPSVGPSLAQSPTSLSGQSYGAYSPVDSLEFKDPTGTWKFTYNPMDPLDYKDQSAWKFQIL
Chain of ELF4 (Q99607 whole entry): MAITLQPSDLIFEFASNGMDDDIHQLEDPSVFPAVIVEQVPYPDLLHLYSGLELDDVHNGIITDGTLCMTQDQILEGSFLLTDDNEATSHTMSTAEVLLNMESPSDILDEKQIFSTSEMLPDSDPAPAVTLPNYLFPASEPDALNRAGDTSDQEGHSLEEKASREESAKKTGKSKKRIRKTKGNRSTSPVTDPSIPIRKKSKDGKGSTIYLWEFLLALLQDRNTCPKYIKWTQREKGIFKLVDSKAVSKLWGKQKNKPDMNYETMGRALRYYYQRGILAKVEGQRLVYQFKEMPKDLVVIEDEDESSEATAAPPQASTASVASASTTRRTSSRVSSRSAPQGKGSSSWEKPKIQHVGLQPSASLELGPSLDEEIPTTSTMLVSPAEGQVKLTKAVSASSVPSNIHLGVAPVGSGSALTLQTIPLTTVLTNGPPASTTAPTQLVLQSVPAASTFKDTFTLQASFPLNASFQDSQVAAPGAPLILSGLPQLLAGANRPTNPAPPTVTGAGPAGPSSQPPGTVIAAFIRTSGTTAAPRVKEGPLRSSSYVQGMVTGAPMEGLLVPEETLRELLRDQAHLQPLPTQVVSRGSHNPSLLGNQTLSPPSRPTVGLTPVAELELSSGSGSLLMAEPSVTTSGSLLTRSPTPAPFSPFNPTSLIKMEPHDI

On to TCTGGT, for which the binding signal is 1.25 fold enrichment (6-mer frequency, TF over GST control) in the assay with FLI1; 1.29 fold enrichment (6-mer frequency, TF over GST control) with ELK1; 1.32 fold enrichment (6-mer frequency, TF over GST control) with GABPA; 1.33 fold enrichment (6-mer frequency, TF over GST control) with ERG; 1.22 fold enrichment (6-mer frequency, TF over GST control) with ELF1; 1.21 fold enrichment (6-mer frequency, TF over GST control) in the assay with EHF. In addition, the binding signal in the assay with SPI1 is 1.31 fold enrichment (6-mer frequency, TF over GST control); with SPIB, 1.21 fold enrichment (6-mer frequency, TF over GST control); with ELK3, 1.31 fold enrichment (6-mer frequency, TF over GST control); with FEV, 1.12 fold enrichment (6-mer frequency, TF over GST control); with ETV5, 1.28 fold enrichment (6-mer frequency, TF over GST control); with HSF1, 1.8 fold enrichment (6-mer frequency, TF over GST control). The binding signal with SPIC is 1.38 fold enrichment (6-mer frequency, TF over GST control); in the assay with ELF4 it was 1.28 fold enrichment (6-mer frequency, TF over GST control); with ELK4, 1.17 fold enrichment (6-mer frequency, TF over GST control); with ETV2 it was 1.16 fold enrichment (6-mer frequency, TF over GST control); with ELF3, 1.34 fold enrichment (6-mer frequency, TF over GST control); with CRX, 1.33 fold enrichment (6-mer frequency, TF over GST control). The binding signal with ETV1 is 1.1 fold enrichment (6-mer frequency, TF over GST control).

Values taken from article PMC7862700, “An all-to-all approach to the identification of sequence-specific readers for epigenetic DNA modifications on cytosine”.
